Pf Dd2 growth = blocks growth of Plasmodium falciparum Dd2 parasites | P. falciparum Dd2 growth, SYBR Green, 72 h; hits give low values | activity change, % at 10 µM | 2.3% of 94,000 active; in the data active = activity change below about -80%
C diff growth = blocks growth of Clostridium difficile. growth activity, negative = inhibition, % at 16 µg/mL (by protocol). AID 1259249. 0.25% of 86,000 active. Clostridium difficile clinical isolate growth, OD600, 24 h; hits give low values;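 active = mean growth activity at or below -80% and every replicate also at or below -80%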;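 also: 0% = DMSO wells and -100% = levofloxacin 16 µg/mL wells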
* marks the source's active call; other numbers are inactive results; x = not tested or not shown; ! = repeats disagree. An excerpt weighted towards active compounds, which were near 2.3% of everything screened.

SMILES | Pf Dd2 growth | C diff growth
Cc1ccc(OC(=O)N(C)C[C@H]2OCc3ccccc3-c3c(n(C)c4ccccc34)C(=O)N([C@H](C)CO)C[C@@H]2C)cc1 | -87.5* | 14.0
CCCN1[C@@H]2Cn3c(ccc(-c4ccccc4)c3=O)[C@H]1[C@@H](C(=O)OC)[C@@H]2CO | 11.7 | -3.0
CC=Cc1ccc2n(c1=O)C[C@@H]1[C@@H](CO)[C@H](C(=O)OC)[C@H]2N1C(=O)CC (mixture of isomers) | x | -1.6
COC(=O)[C@@H]1[C@@H](CO)[C@@H]2Cn3c(ccc(-c4ccncc4)c3=O)[C@H]1N2S(=O)(=O)c1ccccc1F | 9.9 | -1.3
Cc1ccc(OC(=O)N(C)C[C@@H]2OCc3ccccc3-c3c(n(C)c4ccccc34)C(=O)N([C@@H](C)CO)C[C@@H]2C)cc1 | -40.1 | 0.8
C/C=C/c1ccc(C2[C@@H]3CN(Cc4ccccn4)C[C@H]2N3)cc1 (stereo partly drawn) | -13.0 | 1.1
C/C=C/c1ccc(C2[C@@H]3CN(C(C)=O)C[C@H]2N3)cc1 (stereo partly drawn) | -6.9 | 1.8
C/C=C/c1ccc(C2[C@@H]3CN(Cc4cccnc4)C[C@H]2N3)cc1 (stereo partly drawn) | -84.2*! | -0.1
C/C=C/c1ccc(C2[C@@H]3CN(Cc4cccc(F)c4)C[C@H]2N3)cc1 (stereo partly drawn) | -88.2*! | 70.2
